Compounds with a hit are over-represented: about 1.1% of the library has one in this group of screens.
HTR5A inv ctr = counter-screen for OPRM1-OPRD1 inverse agonists: human HTR5A inverse agonism; P47898; HTR5A cell line, luminescence; inhibition, % at 9.3 µM; hit rate 0.083% among 340,000; AID 504634; in the data active = inhibition mostly above about 23%, no sharp cut-off; inactive = mostly below about 18%;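 also: 0% = cells with DMSO and 100% = no-cell wells with DMSO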
Target sequence (P47898 whole entry, looked up): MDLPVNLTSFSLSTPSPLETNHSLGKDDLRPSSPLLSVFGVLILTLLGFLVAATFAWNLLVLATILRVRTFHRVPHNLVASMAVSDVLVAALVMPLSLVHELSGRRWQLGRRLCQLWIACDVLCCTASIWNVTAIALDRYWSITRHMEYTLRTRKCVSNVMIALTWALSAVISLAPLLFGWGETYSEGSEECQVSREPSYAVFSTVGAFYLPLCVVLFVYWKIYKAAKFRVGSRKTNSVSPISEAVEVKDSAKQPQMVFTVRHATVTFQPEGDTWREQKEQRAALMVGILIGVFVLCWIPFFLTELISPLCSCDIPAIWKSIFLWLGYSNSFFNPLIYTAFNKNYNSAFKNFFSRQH
OPRM1-OPRD1 ag = agonists of human mu-delta opioid receptor heterodimerization; AID 504326; cells, OPRM1-OPRD1 heterodimerization, luminescence; activation, % at 9.3 µM; P35372+P41143; hit rate 0.3% among 340,000; in the data active = activation above about 18%;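 also: 0% = vehicle-treated cells and 100% = reference agonist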
HTR5A ag = HTR5A agonism, opioid heterodimer counter-screen. activation, % at 9.3 µM. P47898. HTR5A agonist assay, luminescence, cell-based. hit rate 0.61% among 340,000. AID 504692; in the data active = activation mostly above about 9.5%, no sharp cut-off; inactive = mostly below about 7.6%;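 also: 0% = cells with vehicle only and 100% = reference agonist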
MOR-DOR inv ag = mu-delta opioid heterodimer inverse agonism. P35372+P41143. cell-based MOR-DOR heterodimer luminescence. inhibition, % at 9.3 µM. hit rate 0.21% among 340,000. AID 504357; in the data active = inhibition above about 22%, passing the limit was not always enough;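 also: 0% = cells with DMSO and 100% = wells without cells with DMSO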
Starred values were filed as active, the others as inactive.

SMILES | HTR5A inv ctr | OPRM1-OPRD1 ag | HTR5A ag | MOR-DOR inv ag
COc1cccc(CNC(=O)CCS(=O)(=O)c2cccc3nonc23)c1 | 20.0 | 0.5 | 13.5* | -2.9
COc1ccc(C(CCN(Cc2ccc(OC)c(OC)c2)C(C)=O)c2ccccc2)cc1 (configuration not stated) | 9.9 | -1.1 | -3.7 | 7.8
COC(=O)C1CCN(c2c([N+](=O)[O-])cc(C(F)(F)F)cc2[N+](=O)[O-])CC1 | 11.2 | 1.9 | -5.1 | -9.4
CCC(C)(C)NC(=O)c1cc(S(=O)(=O)N2CCCCC2)ccc1N1CCOCC1 | -0.4 | -3.6 | 0.2 | 18.7
Cc1ccc(CNC(=O)C2CCN(S(=O)(=O)c3ccc4c(c3)CC(C)N4C(=O)C3CCC3)CC2)o1 (configuration not stated) | -5.6 | -2.1 | 11.2* | 11.2
COCCN(C(=O)COC(=O)c1ccc(C)o1)c1c(N)n(Cc2ccccc2)c(=O)[nH]c1=O | 6.5 | -2.0 | -2.6 | 10.8
O=C(Cn1c(=O)n(CCC(=O)N2CCCCC2)c(=O)c2sccc21)NCc1ccccc1 | -8.3 | -2.2 | 12.6* | 12.1
Cc1ccc(Cl)c(OCC(=O)Nc2cc(S(=O)(=O)N3CCOCC3)ccc2N2CCCC2)c1 | 22.8 | -1.8 | 0.7 | 9.5
CCC(NC(=O)Nc1nnc(C(F)(F)F)s1)(C(F)(F)F)C(F)(F)F | -37.1 | 2.5 | 11.7* | -14.1
S=c1[nH]c(-c2ccccc2)cs1 | -25.2 | 3.9 | 10.2* | -20.1
CC(C)NC(=O)C(c1ccc(F)cc1)N(Cc1ccco1)C(=O)CCC(=O)Nc1ccccn1 (configuration not stated) | -32.3 | -0.6 | 4.5 | 3.8
Cn1ncc(Cl)c1C(=O)Nc1nnc(C2CC2)s1 | -13.6 | -2.6 | 3.5 | 13.3
Cc1cc(N2CCOCC2)nc2ccc(NC(=S)N3CCCCC3C)cc12 (configuration not stated) | -33.2 | 3.1 | 12.1* | -22.4
COCCN1Cc2cccc(C(=O)NCc3ccccc3OC)c2C1=O | -19.6 | -1.5 | 5.5 | 7.9
CC(C)(O)C#Cc1ccc(C(=O)NCc2cccs2)s1 | 12.7 | -1.1 | -4.1 | 6.4
COC(=O)C1=C(C)NC(=O)/C1=C\c1ccco1 | -32.7 | -1.6 | 11.2* | 8.4
CC(=O)NC12CC3CC(C1)CC(C(=O)N1CCN(S(=O)(=O)c4ccc(Cl)s4)CC1)(C3)C2 | -4.9 | -1.2 | 11.3* | 6.2
Cc1cccn2c(=O)c(/C=C(\C#N)C(N)=O)c(N3CCN(Cc4ccc5c(c4)OCO5)CC3)nc12 | -39.5 | -1.0 | 11.4* | 5.3
Cc1ccc(CNC(=O)/C=C/c2ccccc2Cl)cc1 | -39.8 | 0.4 | 11.0* | -2.3
Fc1ccc(-n2cc(-c3ccccc3)c3c(NN4CCOCC4)ncnc32)cc1 | 45.7* | -5.6 | -17.1 | 33.6*
COc1ccc(NC(=O)Nc2cccc(C(F)(F)F)c2)cn1 | -35.0 | 4.8 | 12.9* | -24.0
Clc1cccc(CSc2nnc([C@@H]3CCCN3)o2)c1 | 2.0 | -0.9 | 3.4 | 5.8
COc1ccc(OC)c(N=Nc2c(O)c3ccccc3[nH]c2=O)c1 | -56.3 | 2.1 | 13.8* | -11.2
CSc1nc(N)nc(SCC(=O)C23CC4CC(CC(C4)C2)C3)c1C#N | -34.4 | 8.8 | 11.7* | -47.1
COC(=O)C1=C(C)N(C)C(=O)/C1=C\c1ccco1 | 12.9 | -1.0 | 4.9 | 5.4
SMILES | HTR5A inv ctr | OPRM1-OPRD1 ag | HTR5A ag | MOR-DOR inv ag
COc1ccc(Nc2nc(S(=O)(=O)c3ccc(C)cc3)c(Cl)s2)cc1 | -34.9 | 9.2 | 12.7* | -65.8
O=S1(=O)CCOC[C@H](Cc2ccccc2)N1Cc1ccc(F)cc1 | 16.8 | 0.8 | 0.6 | -4.5
CCCCCCCCCCCCCCCC[N+](C)(C)Cc1ccc(F)cc1 | -42.2 | 3.4 | 11.0* | -16.5
CN1CCN(C2=C(Cl)C(=O)c3ccccc3C2=O)CC1 | 13.7 | 28.1* | -3.5 | -136.3
Cc1ccc2[nH]cc(CCNC(=O)C3CCCO3)c2c1 (configuration not stated) | -41.8 | 0.3 | 11.3* | -1.2
CC(C)CN(Cc1cc(=O)oc2cc(-c3ccccc3)c(O)cc12)CC(C)C | 9.8 | 20.1* | 17.3* | -104.7
O=c1c2ccccc2[nH]c(=S)n1CCc1ccccc1 | 5.9 | 2.4 | 8.0 | -11.5
Cc1ccccc1OCCc1c(C)[nH]c(=S)[nH]c1=O | -3.4 | -4.6 | 12.3* | 21.9
CCOC(=O)[C@@H]1[C@H]2COc3cc(OC)ccc3[C@@H]2N2C(=O)N(c3cccc(Cl)c3)C(=O)[C@]12C | -16.7 | -1.8 | -0.8 | 9.9
COC(=O)c1cc(S(=O)(=O)N2CCC(C)CC2)ccc1F | 5.2 | -0.5 | 9.7* | 2.6
CCOC(=O)c1c(C)[nH]c(C)c1C(=O)COC(=O)CCc1ccccc1 | -5.0 | -1.2 | 13.1* | 4.7
COc1ccc(C(=O)N(C)C(C)c2ccon2)cc1OC1CCN(C(C)C)CC1 (configuration not stated) | 3.7 | 0.0 | 1.5 | 0.1
CN(C)C(CNC(=O)c1ccc(S(=O)(=O)Nc2ccccc2F)cc1)c1ccccc1 (configuration not stated) | 15.5 | -2.7 | -1.5 | 14.0
CCOc1ccc(/C(O)=C2\C(=O)C(=O)N(CCN(C)C)C2c2cccc(OC)c2OC)cc1Cl (configuration not stated) | -3.1 | -2.2 | -1.7 | 13.3
OC(Cc1cccnc1)(c1ccccc1)c1ccccc1 | 8.0 | -3.8 | -2.0 | 18.3
COc1ccccc1OCC(O)Cn1c(=N)n(Cc2ccccc2)c2ccccc21 (configuration not stated) | 18.2 | 2.5 | -0.9 | -12.6
COc1ccc(-n2cc(-c3ccccc3)c3c(=O)[nH]cnc32)cc1 | -16.1 | -0.2 | 6.4 | 1.0
Cc1ccc(NC(=O)CSc2ncn[nH]2)cc1 | -8.7 | -3.2 | 3.1 | 16.8
CCN(CC)CC(=O)Nc1sc2c(c1C(=O)c1ccccc1OC)CCC2 | -28.6 | 3.5 | 11.2* | -16.3
CC(C)(C)c1ccc(-n2ncc3c2CCCC3NC(=O)CN2CCOC2=O)cc1 (configuration not stated) | 4.8 | -1.5 | -1.1 | 7.6
CCCCS(=O)(=O)N1CCCC(C(=O)Nc2ccc(Cl)cn2)C1 (configuration not stated) | -17.8 | -1.6 | -0.2 | 8.2
O=C(NCCc1ccncc1)Nc1ccccc1 | -5.3 | -3.1 | 13.4* | 13.3
CCS(=O)(=O)c1nc(S(=O)(=O)c2ccc(C)cc2)c(N2CCOCC2)s1 | 17.5 | 0.5 | 11.2* | -2.6
COc1ccc(C(=O)CC2OC(=O)c3c2ccc(OC)c3OC)cc1 (configuration not stated) | -39.9 | 0.8 | 12.7* | -4.9
O=C(Nc1cnn(C23CC4CC(CC(C4)C2)C3)c1)c1cnn2cccnc12 | 27.7 | -0.1 | -3.6 | 0.4
SMILES | HTR5A inv ctr | OPRM1-OPRD1 ag | HTR5A ag | MOR-DOR inv ag
CC(C)(C)OC(=O)C[C@@H]1C/C=C\C[C@@H](CC(=O)N[C@@H](CO)Cc2ccccc2)C(=O)N2CCC[C@@H]2COC1=O | -9.4 | -0.8 | -1.4 | 4.9
CCN(c1ccccc1)S(=O)(=O)c1ccc(C(=O)N(CCCN(C)C)c2nc3cc4c(cc3s2)OCO4)cc1 | 18.9 | 31.5* | 0.7 | -163.5
CCCCNC(=O)Cc1c(OC)ccc2cc(Br)ccc12 | 33.6 | -0.7 | 5.5 | 3.8
COc1ccc(-c2nnc(SCC(=O)N3CCOCC3)o2)cc1 | -2.1 | -1.3 | 0.6 | 7.1
Cc1cc(N2CCN(C)CC2)nc2ccc(NC(=S)N3CCCCC3)cc12 | 13.4 | -3.1 | -4.7 | 16.7
Cc1ccc2[nH]cc(CCNC(=O)c3ccc4c(c3)OCO4)c2c1 | 4.3 | -0.6 | -1.2 | 3.0
COc1cccc(/C=C/c2nc(C#N)c(NCC(C)C)o2)c1 | -46.3 | 1.8 | 12.3* | -8.8
COc1ccc(Nc2nc(Nc3ccc(OC)cc3)nc(SC3=NCCS3)n2)cc1 | -37.6 | 0.1 | 9.8* | -0.6
Cc1nc2c(C)cccn2c(=O)c1NC(=O)c1cccc2ccccc12 | 11.0 | -2.2 | -4.0 | 14.1
NNc1ccc(Cl)nn1 | -33.9 | 0.0 | -1.6 | 0.2

Screens (PubChem)
